Screening data: PubChem BioAssay, National Center for Advancing Translational Sciences (NCATS)
HT1080NT lethal – kills 2HG-producing HT-1080-NT fibrosarcoma cells; HT-1080-NT fibrosarcoma viability, CellTiter-Glo ATP luminescence, 48 h; Potency, µM (series often up to 46.1 µM), inactives show at the highest dose activity, negative = less viability, actives largely listed as cytotoxic; 360,000 tested, 1.6% active;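 note: NT is the 2HG producing partner of a matched IDH1 knockdown line; potency is the fitted concentration of half-maximal effect; 0% = DMSO-treated cells and -100% = media-only wells without cells; nearly all actives have a fitted effect of over 55% in size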
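Read-out is CellTiter-Glo luminescence after 10 minutes at room temperature, following 48 hours' compound treatment of HT-1080-NT cells (750 cells/well, RPMI, 5% FBS, 37 degrees C).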
IL1B secr inh – inflammasome signaling inhibition, IL-1 beta readout; THP-1 LPS/ATP IL-1B secretion, AlphaLISA, 16 h; active compounds read low; activity change, % at 57.5 µM; 360,000 tested, 4.7% active; AID 743279; in the data active = activity change below about -50%; inconclusive = mostly about -30% to -49%
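Secreted IL-1B measured by AlphaLISA bead assay after 16 h compound exposure of THP-1 cells; compounds (final up to 57.5 uM) added 1 h before LPS (250 ng/mL) and ATP (1.25 mM) stimulation; lower signal means less secretion.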
DT40 TDP1 no CPT – qHTS for Inhibitors of human tyrosyl-DNA phosphodiesterase 1 (TDP1): qHTS in cells in absence of CPT; AID 686978, 2013; Potency, µM (top dose mostly 46.2 µM), without a hit: top-dose activity change, negative = growth inhibition, most hits filed as inhibitors; DT40 Tdp1-/- hTDP1 cells, no CPT, ATP luminescence, 48 h; 420,000 tested, 15% active; note: potency is the fitted concentration of half-maximal effect; nearly all actives have a fitted effect of over 55% in size
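Chicken DT40 Tdp1-/- cells complemented with human TDP1, screened without camptothecin (DMSO vehicle only), 400 cells/well. Compounds pin-transferred, cells incubated at 37 °C for at least 48 hr. Growth read as ATP-dependent luminescence (CellTiter-Glo, 30 min at RT).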
TDP1 cell CPT – DT40-hTDP1 cell growth loss with CPT; chicken DT40 Tdp1-/-;hTDP1 cells + 20 nM CPT, ATP luminescence, 48 h; Potency, µM (series often up to 46.2 µM), for inactives: at the top dose activity change, negative = growth inhibition, most hits filed as inhibitors; 420,000 tested, 12% active; AID 686979; note: potency is the fitted concentration of half-maximal effect; nearly all actives have a fitted effect of over 55% in size
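Chicken DT40 Tdp1-/- cells complemented with human TDP1, 400 cells/well, exposed to compounds plus 20 nM camptothecin for at least 48 h at 37 C; viability read as ATP content by CellTiter-Glo luminescence.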
HT1080 IDH1KD tx – toxicity to HT-1080 IDH1 knockdown cells (counter line); HT-1080 IDH1 knockdown viability, ATP luminescence, 48 h; Potency, µM (highest dose often 46.1 µM), without a hit: at the highest dose activity, negative = toxicity, actives largely listed as cytotoxic; 360,000 tested, 2% active; AID 686971;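 note: potency is the fitted concentration of half-maximal effect; 0% = DMSO wells and -100% = cell-free medium wells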
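After a 2 h attachment period, IDH1KD HT-1080 cells took pin-transferred compound for 48 h at 37 °C; ATP-based luminescence after 10 min room-temperature reagent incubation reported viability.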
12-LOX inh – ALOX12 (human) lipoxygenase inhibition | P18054 | purified 12hLO, xylenol orange hydroperoxide absorbance | Potency, µM (top dose mostly 108 µM), for inactives: at the top dose activity change, negative = inhibition, most hits filed as inhibitors | 580,000 tested, 1.1% active; note: potency is the fitted concentration of half-maximal effect
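Purified human 12hLO at 150 nM in 25 mM Hepes, 0.01% Triton X-100, pH 7.0, preincubated 15 min at room temperature with compound. Reaction started with 40 uM arachidonic acid, 30 min at room temperature. Hydroperoxide measured by Fe-xylenol orange, 573/405 nm absorbance ratio.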
Starred values were filed as active, the others as inactive; i = inactive; ? = inconclusive; . = no result given; ! = not confirmed by another sample; [ ] = another dose, or the depositor's remark. The sample as a whole holds a higher share of hits than the screen did. Unless noted, calls come from the whole dose curve; as a rule, active = well fitted curve in the direction sought with a large enough effect; inconclusive = small, poorly fitted or top-dose-only effect, or another doubt; inactive = no such curve, though single readings can be large; an effect the other way counts as inactive or inconclusive. Unless noted, % is set by controls: 0 for no effect and ±100 for the full control effect.

SMILES | HT1080NT lethal | IL1B secr inh | DT40 TDP1 no CPT | TDP1 cell CPT | HT1080 IDH1KD tx | 12-LOX inh
O=C(CSc1nc2ccccc2c(=O)[nH]1)Nc1ccc(S(=O)(=O)N2CCCC2)cc1 | ? | 38 | ? | 16µM* | ? | -20%
Cc1ccc(S(=O)(=O)NN=C2C(=O)C3CCC2C3Cl)cc1 (stereo not given) | 13% | 16 | -2% | 6% | 11% | 10µM*
Cc1ccccc1CN1CCN(c2ncc(C(=O)Nc3cccc(C(F)(F)F)c3)s2)C1=O | . | . | . | . | . | 24%
CCOc1c(Br)cc(C2NC(=O)CCC2[N+](=O)[O-])cc1OC (stereo not given) | 4% | -2 | -15% | 0% | 19% | 7%
COc1ccc(CNC(=O)c2cnn(-c3ccc(C)cc3)c2-n2cccc2)cc1OC | . | . | 16µM* | ? | . | -16%
CCc1ccc(-c2nn(CC)c(=O)c3c2CCCC3)cc1S(=O)(=O)NC1CCCC1 | . | . | . | . | . | -8%
CCc1ccc(C(=O)COC(=O)c2cc([N+](=O)[O-])ccc2N2CCOCC2)cc1 | 9.2µM* | -15 | 18µM* | ? | 8.2µM* | -4%
CC1(C)Cc2c(sc3nc(C4CC4)n(N)c(=O)c23)CO1 | 5% | -8 | ? | -20% | -5% | 1%
C=CCn1c(N)c(C(=O)Nc2ccc(C)cc2)sc1=S | 0% | -25 | 5% | -3% | -18% | 26%
Cc1nccn1CC(O)Cn1c2ccccc2c2ccccc21 (stereo not given) | ? | -53* | ? | ? | -25% | 0%
COc1ccc(CN2CC(=O)N3[C@H]4c5ccc(OC)cc5OC[C@@H]4[C@H](c4ccccc4)[C@]3(C)C2=O)cc1 | -3% | -19 | 18µM* | ? | 3% | 15%
COc1ccc(NC(=S)N2CCC3CC2c2c(Cl)cccc23)c(OC)c1 (stereo not given) | -7% | 13 | ? | ? | -4% | ?
COc1cc(OC)cc(N(C(=O)c2ccco2)C(C(=O)NC2CCCC2)c2ccc(N(C)C)cc2)c1 (stereo not given) | -13% | -3 | ? | ? | -2% | 483%
COc1ccccc1N1CCN(C(=O)CSc2nnc3c4ccccc4n(CC(=O)O)c3n2)CC1 | -4% | 15 | -18% | -11% | -19% | -11%
Oc1c(N=Nc2ccccn2)ccc2ccccc12 | ? | -54* | 1.6µM* | 1.5µM* | 2.3µM* | -8%
O=C(Nc1ccccc1)c1nc(S(=O)(=O)Cc2ccccc2F)ncc1Cl | . | . | 1.1µM* | 1.1µM* | . | .
O=C(NCC1(N2CCOCC2)CCCC1)c1cnn(-c2ncc3c(n2)-c2ccccc2CC3)c1C1CC1 | . | . | -1% | 9%[9.04 µM] | . | -10%
O=C(CN1C(=O)C2(CCNCC2)Nc2ccccc21)NC1CCCCCC1 | . | . | . | . | . | 8%
CCOc1ccc(C2CCCN2C(=O)Cn2cccnc2=O)cc1 (stereo not given) | . | . | . | . | . | 4%
CCC1=C(OC(=O)N(CC)CC)N2C(=O)OC(=NCCc3c[nH]c4ccccc34)[C@]2(Cc2ccccc2)[C@H]2C1=CC[C@H]1C(=O)N(c3ccccc3)C(=O)[C@H]12 | 3% | -29 | ? | ? | -20% | -4%
COCCCNc1nccc2[nH]c(-c3cccc(C)c3)nc12 | . | . | . | . | . | -2%
COc1ccc(C(=O)Nc2ccccc2C(=O)N/N=C/c2ccccn2)cc1OC | ? | . | 6.5µM* | 4.6µM* | ? | 13%
S=C(Nc1ccccc1)Nc1nccs1 | 0% | -10 | 3.7µM* | 5.2µM* | -5% | -26%
Cc1noc(-c2cn(C3CCCN(C(=O)c4ccc(OC(F)(F)F)cc4)C3)nn2)n1 (stereo not given) | . | . | . | . | . | 2%
Cc1cc(C(=O)CSc2nnc(N)s2)c(C)n1Cc1cccs1 | -3% | ? | ? | ? | 2% | 18%
O=C(CSc1ccc(-c2nc3ccccc3[nH]2)cn1)Nc1ccc(S(=O)(=O)NC2CC2)cc1 | -19% | 11 | 21µM* | 26µM* | -10% | 7%
